These results are taken from PubChem BioAssay.

The nature of experiment [1]: antimalarial activity against Dd2 strain (AID 2302;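 active means growth inhibition above 50% at the single 2 µM test dose, taken to imply half-maximal potency below 2 µM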;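 further: 0% = DMSO untreated growth and 100% = chloroquine plus artemisinin killed control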). Conditions: P. falciparum Dd2 in RBCs, LDH growth readout, 72 h; at 2 µM; stronger effect = higher value.
The nature of experiment [2]: HepG2 cytotoxicity, primary screen, cytotoxicity control for P. falciparum antimalarial project, cell-based, ATP luminescence (AID 2303;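 active means inhibition above 50%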;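 further: 0% = DMSO wells and 100% = digitonin-killed cells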). The settings on record: HepG2 viability, 24-48 h, at 10 µM, stronger effect = higher value.
The target in experiment [3] is L-lactate dehydrogenase (Plasmodium falciparum (isolate CDC / Honduras)) (UniProt Q27743). In words: PfLDH activity inhibition – cell lysate, 3D7 strain, counter-screen for P. falciparum growth inhibition project (AID 2304).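 Further: 0% = vehicle and 100% = reference inhibitor.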 The settings on record: P. falciparum 3D7 crude extract, LDH APAD/NBT absorbance; at 2 µM; stronger effect = higher value. (In general: Counterscreens check selectivity or assay interference.)
Chain of L-lactate dehydrogenase (Plasmodium falciparum (isolate CDC / Honduras)) (Q27743 whole entry, looked up): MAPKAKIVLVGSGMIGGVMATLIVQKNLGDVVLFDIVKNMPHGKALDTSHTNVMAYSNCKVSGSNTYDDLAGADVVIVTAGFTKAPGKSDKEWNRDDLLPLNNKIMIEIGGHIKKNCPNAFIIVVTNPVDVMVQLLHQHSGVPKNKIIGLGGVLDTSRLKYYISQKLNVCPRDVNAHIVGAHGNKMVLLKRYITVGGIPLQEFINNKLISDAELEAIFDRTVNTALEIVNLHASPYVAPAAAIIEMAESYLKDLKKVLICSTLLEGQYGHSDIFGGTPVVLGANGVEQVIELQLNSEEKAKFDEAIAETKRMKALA

The nature of experiment [4]: inhibition of 3D7 malaria parasite growth – strain 3D7 (AID 2306).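 Further: 0% = DMSO wells and 100% = chloroquine plus artemisinin control wells.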 Conditions: P. falciparum 3D7 erythrocytic growth, LDH absorbance, 72 h; at 2 µM; stronger effect = higher value.
Experiment [5] deals with Calcium-dependent protein kinase 1 (Plasmodium falciparum (isolate 3D7)) (UniProt P62344). In words: PfCDPK1 kinase inhibitors, biochemical, TCAMS library (AID 1159585; cut-off not given, nearly all actives have IC50 up to about 0.98 µM;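 further: inhibitors leave more ATP so luminescence rises with inhibition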). Conditions: recombinant PfCDPK1, Kinase-Glo ATP depletion luminescence. (Kinase-Glo measures the ATP left after a reaction by luminescence.)
Chain of Calcium-dependent protein kinase 1 (Plasmodium falciparum (isolate 3D7)) (P62344 whole entry, looked up): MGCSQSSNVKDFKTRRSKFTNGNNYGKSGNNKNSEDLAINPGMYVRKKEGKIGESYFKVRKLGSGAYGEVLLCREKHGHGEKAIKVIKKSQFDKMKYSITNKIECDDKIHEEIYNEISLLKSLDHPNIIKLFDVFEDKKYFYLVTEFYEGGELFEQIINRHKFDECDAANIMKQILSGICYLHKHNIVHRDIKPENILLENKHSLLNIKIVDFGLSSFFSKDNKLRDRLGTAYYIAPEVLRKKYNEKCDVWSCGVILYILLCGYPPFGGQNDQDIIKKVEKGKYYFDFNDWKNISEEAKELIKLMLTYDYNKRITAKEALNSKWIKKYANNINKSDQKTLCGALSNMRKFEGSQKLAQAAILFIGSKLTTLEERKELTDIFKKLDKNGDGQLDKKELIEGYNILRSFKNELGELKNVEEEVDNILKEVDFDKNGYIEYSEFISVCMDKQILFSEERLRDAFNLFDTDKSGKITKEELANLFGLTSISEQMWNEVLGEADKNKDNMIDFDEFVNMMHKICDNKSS
For experiment [6], the target named is Plasmodium falciparum protein kinase 6 (PK6, PF3D7_1337100) (UniProt Q8IDW1). In words: PfPK6 kinase inhibitors, biochemical, TCAMS library (AID 1159586). Conditions: recombinant PfPK6, Kinase-Glo ATP depletion luminescence.
Chain of Plasmodium falciparum protein kinase 6 (PK6, PF3D7_1337100) (Q8IDW1 1-305): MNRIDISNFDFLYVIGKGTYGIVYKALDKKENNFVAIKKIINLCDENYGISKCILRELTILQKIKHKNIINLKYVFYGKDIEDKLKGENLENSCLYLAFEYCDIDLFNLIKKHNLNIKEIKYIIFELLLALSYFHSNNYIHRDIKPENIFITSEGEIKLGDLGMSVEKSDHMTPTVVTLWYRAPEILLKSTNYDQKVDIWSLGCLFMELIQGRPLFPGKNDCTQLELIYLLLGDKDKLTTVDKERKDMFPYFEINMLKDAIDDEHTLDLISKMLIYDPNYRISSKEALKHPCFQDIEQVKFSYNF
The target of experiment [7] is Protein kinase 7 (PK7), Plasmodium falciparum 3D7 (PF3D7_0213400) (UniProt Q7YTF7). In words: inhibition of Plasmodium PK7 catalytic activity – biochemical, TCAMS antimalarial set, Kinase-Glo luminescence (AID 1159587). Conditions: recombinant PfPK7, Kinase-Glo ATP depletion luminescence.
Chain of Protein kinase 7 (PK7), Plasmodium falciparum 3D7 (PF3D7_0213400) (Q7YTF7 1-343): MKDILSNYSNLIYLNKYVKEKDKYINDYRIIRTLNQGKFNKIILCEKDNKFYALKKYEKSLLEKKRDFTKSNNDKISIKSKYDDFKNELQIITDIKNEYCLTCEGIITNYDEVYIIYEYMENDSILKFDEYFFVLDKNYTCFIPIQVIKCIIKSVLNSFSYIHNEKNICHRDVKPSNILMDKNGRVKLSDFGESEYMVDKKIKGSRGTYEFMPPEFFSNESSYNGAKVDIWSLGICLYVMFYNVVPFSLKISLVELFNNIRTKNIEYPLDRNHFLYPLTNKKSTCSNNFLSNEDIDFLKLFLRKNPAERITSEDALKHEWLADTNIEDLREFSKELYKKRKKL
For experiment [8], the target named is Calcium-dependent protein kinase 4 (Plasmodium falciparum (isolate 3D7)) (UniProt Q8IBS5). In words: PfCDPK4 kinase inhibitors, biochemical, TCAMS library (AID 1159588; cut-off not given, nearly all actives have IC50 up to about 0.91 µM). The settings on record: recombinant PfCDPK4, Kinase-Glo ATP depletion luminescence.
Chain of Calcium-dependent protein kinase 4 (Plasmodium falciparum (isolate 3D7)) (Q8IBS5 whole entry, looked up): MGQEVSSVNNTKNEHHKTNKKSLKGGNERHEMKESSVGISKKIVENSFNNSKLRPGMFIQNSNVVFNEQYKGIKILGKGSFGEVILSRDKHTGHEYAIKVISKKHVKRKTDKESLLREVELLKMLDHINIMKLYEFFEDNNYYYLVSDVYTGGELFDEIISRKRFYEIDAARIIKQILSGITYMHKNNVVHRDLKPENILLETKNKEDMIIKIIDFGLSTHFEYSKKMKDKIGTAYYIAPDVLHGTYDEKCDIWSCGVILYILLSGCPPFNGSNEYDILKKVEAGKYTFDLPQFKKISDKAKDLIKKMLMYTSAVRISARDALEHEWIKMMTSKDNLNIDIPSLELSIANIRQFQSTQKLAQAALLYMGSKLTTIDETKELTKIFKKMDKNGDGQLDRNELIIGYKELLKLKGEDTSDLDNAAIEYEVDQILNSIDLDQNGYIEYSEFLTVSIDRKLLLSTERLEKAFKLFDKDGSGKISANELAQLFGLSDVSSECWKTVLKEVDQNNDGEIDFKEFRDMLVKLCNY

Unmarked numbers belong to inactive results. For some of these results: Measured potencies and affinities stand elsewhere. Calls of active or inactive are those of the source. Unless noted, how the calls were made is not given here.

The term inhibition denotes the relative decrease from the control value, in per cent.

`Cc1ccc(Cc2cnc(NCCSCc3ccc(CN4CCOCC4)o3)[nH]c2=O)cn1`: the growth inhibition in experiment [1] was -3%; in experiment [4], 95% (active). Moreover, the inhibition in experiment [2] is 2%; in experiment [3], -4%. The result in experiment [5], in experiment [6], in experiment [7] and in experiment [8] was inactive.
For `CCc1ccc(S(=O)(=O)Nc2ccc(CCN3CCC(N4CCCCC4)CC3)cc2)cc1`, the growth inhibition in experiment [1] is 13%; in experiment [4], 100% (active). In addition, the inhibition in experiment [2] was 35%; in experiment [3], -2%. Further, the outcome in experiment [5], in experiment [6], in experiment [7] and in experiment [8] was inactive.
Turning to `CN(C1CCC(NC(=O)/C=C/c2ccccc2)CC1)C1CC2(CCN(C(=O)OC(C)(C)C)CC2)c2ccccc21` (stereo not given), the growth inhibition in experiment [1] and in experiment [4] was 95% (active) each time. The inhibition is 16% in experiment [2] and 5% in experiment [3]. For the same compound, the result in experiment [5], in experiment [6], in experiment [7] and in experiment [8] was inactive.
For `CNC(=O)c1ccccc1Nc1cc(Nc2cc(OC)ccn2)ncc1Cl`, the growth inhibition in experiment [1] and in experiment [4] was 100% (active) each time. Also, the results for the inhibition in experiment [2] and in experiment [3] were 69% (active) and 5%, respectively. Further, the result in experiment [5], in experiment [6], in experiment [7] and in experiment [8] was inactive.
With `CN(C)c1ccnc2ccc(NC(=O)Nc3ccnc4ccccc34)cc12`, the growth inhibition is 99% (active) in experiment [1] and 100% (active) in experiment [4]. For the same compound, the inhibition in experiment [2] is 15%; in experiment [3] it was 3%. For the same compound, the outcome in experiment [5], in experiment [6], in experiment [7] and in experiment [8] was inactive.
For `CCC(=O)Nc1nnc(Cc2ccc(OC)c(OC)c2)s1`, the growth inhibition in experiment [1] was 1%; in experiment [4], 93% (active). For the same compound, the inhibition in experiment [2] is -4%; in experiment [3] it was -2%. For the same compound, the outcome in experiment [5], in experiment [6], in experiment [7] and in experiment [8] was inactive.
On to `O=C(NCc1ccc(C(F)(F)F)cc1)c1cccc(-c2nnc(-c3cccc(-c4cncnc4)c3)o2)c1`, for which the growth inhibition in experiment [1] was 79% (active); in experiment [4] it was 96% (active). In addition, the figures for the inhibition in experiment [2] and in experiment [3] were 13% and -2%, respectively. For the same compound, the outcome in experiment [5], in experiment [6], in experiment [7] and in experiment [8] was inactive.
Take `Brc1ccsc1-c1nc(NCCC(c2ccccc2)c2ccccc2)no1`: the growth inhibition in experiment [1] was 81% (active); in experiment [4] it was 94% (active). Besides, the inhibition in experiment [2] is 17%; in experiment [3], -5%. The outcome in experiment [5], in experiment [6], in experiment [7] and in experiment [8] was inactive.
As for `COc1ccc2nccc([C@@H](O)CN3CCC(NCC4COc5ccccc5O4)CC3)c2c1` (stereo not given in full), the growth inhibition in experiment [1] was 94% (active); in experiment [4] it was 98% (active). Also, the inhibition was 17% in experiment [2] and 4% in experiment [3]. Further, the result in experiment [5], in experiment [6], in experiment [7] and in experiment [8] was inactive.
On to `CN(CCc1ccccn1)Cc1ccc(-c2ccc(-c3nc4ccccc4[nH]3)s2)cc1`, for which the growth inhibition in experiment [1] is 48%; in experiment [4] it was 100% (active). Moreover, the inhibition is 29% in experiment [2] and 6% in experiment [3]. Moreover, the outcome in experiment [5], in experiment [6], in experiment [7] and in experiment [8] was inactive.
In the case of `Cc1cc(C)n2nc(C(=O)Nc3cc(C(F)(F)F)ccc3N3CCOCC3)nc2n1`, the values for the growth inhibition in experiment [1] and in experiment [4] were 91% (active) and 94% (active), respectively. Also, the values for the inhibition in experiment [2] and in experiment [3] were 2% and -3%, respectively. Moreover, the outcome in experiment [5], in experiment [6], in experiment [7] and in experiment [8] was inactive.
With `CCOc1ccc2nc(N(CCCn3ccnc3)C(=O)C=Cc3cccs3)sc2c1`, the growth inhibition in experiment [1] and in experiment [4] was 97% (active) each time. In addition, the inhibition in experiment [2] and in experiment [3] was -1% in each case. Moreover, the result in experiment [5], in experiment [6], in experiment [7] and in experiment [8] was inactive.
`COc1ccc2c(NN=Cc3ccncc3)ccnc2c1`: the growth inhibition in experiment [1] is 6%; in experiment [4], 95% (active). Further, the inhibition was -12% in experiment [2] and -3% in experiment [3]. The outcome in experiment [5], in experiment [6], in experiment [7] and in experiment [8] was inactive.
Consider `CCOC(=O)c1ccc(NCc2ccccn2)cc1`, for which the growth inhibition is -2% in experiment [1] and 99% (active) in experiment [4]. Further, the inhibition in experiment [2] was -3%; in experiment [3], -6%. Besides, the outcome in experiment [5], in experiment [6], in experiment [7] and in experiment [8] was inactive.
In the case of `Cc1cc(N[C@@H](CC(C)C)C(=O)NCCc2ccccc2)nc(NCCc2ccc(F)cc2)n1`, the growth inhibition in experiment [1] is 53% (active); in experiment [4], 98% (active). Besides, the inhibition in experiment [2] is 12%; in experiment [3] it was -1%. Moreover, the result in experiment [5], in experiment [6], in experiment [7] and in experiment [8] was inactive.
With `O=C(Nc1cccc(-c2ccc(-c3nc4ccccc4[nH]3)cc2)c1)c1csnn1`, the growth inhibition is 21% in experiment [1] and 91% (active) in experiment [4]. In addition, the inhibition in experiment [2] was 31%; in experiment [3] it was 0%. The outcome in experiment [5], in experiment [6], in experiment [7] and in experiment [8] was inactive.
Take `COc1ccc(N2CCN(c3nc(Nc4ccc(NC(C)=O)cc4)nc(N4CCCC4)n3)CC2)cc1`: the growth inhibition in experiment [1] was 38%; in experiment [4], 91% (active). The inhibition was -7% in experiment [2] and -2% in experiment [3]. The result in experiment [5], in experiment [6], in experiment [7] and in experiment [8] was inactive.
In the case of `COc1cccc2cc(C(=O)N[C@@H](CC(C)C)C(=O)NC(/C=N/NC(=O)c3ccccc3)CCc3ccccc3)oc12` (stereo not given in full), the growth inhibition was 73% (active) in experiment [1] and 88% (active) in experiment [4]. Besides, the inhibition was 8% in experiment [2] and -3% in experiment [3]. For the same compound, the outcome in experiment [5], in experiment [6], in experiment [7] and in experiment [8] was inactive.
For `O=C(N[C@H]1CCN(CCc2ccc(O[C@H]3CCNC3)c(F)c2)C1)c1ccc(Cl)c(Cl)c1`, the growth inhibition was 23% in experiment [1] and 95% (active) in experiment [4]. In addition, the inhibition in experiment [2] was 39%; in experiment [3], 2%. Besides, the outcome in experiment [5], in experiment [6], in experiment [7] and in experiment [8] was inactive.
As to `CCN(CC)CCN(Cc1ccc(-c2ccc(C(F)(F)F)cc2)cc1)C(=O)Cn1c(CCc2ccc(F)cc2)nc(=O)c2ccccc21`, the growth inhibition in experiment [1] is 58% (active); in experiment [4], 97% (active). The figures for the inhibition in experiment [2] and in experiment [3] were 42% and -3%, respectively. For the same compound, the result in experiment [5], in experiment [6], in experiment [7] and in experiment [8] was inactive.
